Activity calls are given as the source filed them.
Experiments:
[1] = test system: Plasmodium falciparum Sir2 (PF13_0152, Sir2A); test: Plasmodium falciparum Sir2A binding compounds – biochemical, small-molecule microarray, 635 nm fluorescence, primary screen (AID 1098); settings: fluorescence 635 nm, higher = more signal;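 further: score merges spot fluorescence intensity with its signal-to-noise ratio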
[2] = probe aDKK1 binding to arrayed compounds – biochemical, biotinylated probe, 635/667 nm fluorescence, primary screen (AID 1099); settings: small-molecule microarray, higher = more signal;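 further: score merges 667nm spot fluorescence with signal to noise across triplicate slides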
[3] = probe aCHRDL2 binding to arrayed compounds – biochemical, biotinylated probe, 635/667 nm fluorescence, primary screen (AID 1100); settings: small-molecule microarray, higher = more signal
[4] = change in splice reporter luminescence, either direction, cell-based, HEK293, spliceosome inhibition project, primary screen (AID 1101); settings: HEK293 splicing luciferase reporter, 24 h, higher = more signal, called active from +8 up or from −8 down;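 further: HEK293 cells carrying a splicing-competent luciferase reporter gene; test concentration not given here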
[5] = biological target: Fibroblast growth factor 10 (Homo sapiens) (UniProt O15520); test: compounds binding fibroblast growth factor 10 – biochemical, small-molecule microarray, 635 nm fluorescence, primary screen (AID 1102); settings: FGF10 binding, fluorescence 635 nm, higher = more signal
[6] = test system: glycogen synthase kinase-3 (GSK3A per assay name; protocol says GSK3B); test: compounds binding glycogen synthase kinase-3 – biochemical, small-molecule microarray, 635 nm fluorescence, GSK3A, primary screen (AID 1103); settings: fluorescence 635 nm, higher = more signal; further: the record names both GSK3A and GSK3B
[7] = biological target: Epidermal growth factor receptor (Homo sapiens) (UniProt P00533); test: compounds binding epidermal growth factor receptor – biochemical, small-molecule microarray, 635 nm fluorescence, primary screen (AID 1104); settings: EGFR binding, higher = more signal;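 further: score merges 667 nm emission intensity with spot signal to noise over triplicate slides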
[8] = biological target: Follistatin-related protein 3 (Homo sapiens) (UniProt O95633); test: compounds binding follistatin-related protein 3 – biochemical, small-molecule microarray, 635 nm fluorescence, primary screen (AID 1105); settings: FSTL3 binding, higher = more signal;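 further: score merges emission near 667 nm and signal to noise per printed spot across three slides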
[9] = biological target: Dickkopf-related protein 1 (Homo sapiens) (UniProt O94907); test: small molecules binding DKK1 protein – biochemical, small-molecule microarray, 635 nm fluorescence scan, primary screen (AID 1106); settings: higher = more signal;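 further: score merges emission near 667 nm with signal to noise over three replicate slides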
[10] = test system: Inhibin beta A chain (activin A); test: small molecules binding activin A – biochemical, small-molecule microarray, 635 nm fluorescence scan, primary screen (AID 1107); settings: INHBA, higher = more signal;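 further: mouse activin A protein probed at 4.33 µg/mL on printed slides; score merges bound-protein fluorescence near 667 nm with spot signal-to-noise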
[11] = test system: Human papillomavirus type 1a protein E7 (residues 44-93); test: small molecules binding HPV E7 44-93 – biochemical, small-molecule microarray, residues 44-93, 635 nm fluorescence, primary screen (AID 1108); settings: fluorescence 635 nm, higher = more signal;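 further: E7 fragment applied at 1 µg/mL in TBST for 1 h at 4 C; score combines spot fluorescence with its signal to noise ratio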
[12] = hepatitis C replication reporter changes, two-sided – Huh7 cells, luciferase reporter, HCV replication inhibitor project, primary screen (AID 1109); settings: Huh7 HCV replicon luciferase reporter, 48 h; higher = more signal;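 further: huh7 hepatoma cells harbouring a luciferase neomycin HCV replicon reporter; luciferase luminescence as measure of HCV replicon replication; test concentration not given here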
[13] = biological target: Left-right determination factor 2 (Homo sapiens) (UniProt O00292); test: small molecules binding LEFTY2 protein – biochemical, small-molecule microarray, 635 nm fluorescence scan, primary screen (AID 1110); settings: higher = more signal
[14] = biological target: Calmodulin-1 (Homo sapiens) (UniProt P0DP23); test: small molecules binding calmodulin-1 with EGTA – biochemical, small-molecule microarray, Cy5-labelled CALM1, profiling panel (AID 1111); settings: Cy5-CALM1 binding fluorescence, higher = more signal;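 further: labelled calmodulin applied in Tris saline Tween buffer holding calcium plus EGTA and DTT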
[15] = biological target: Calmodulin-1 (Homo sapiens) (UniProt P0DP23); test: small molecules binding Ca-loaded calmodulin-1 – biochemical, small-molecule microarray, Cy5-labelled CALM1, plus calcium, artefact control for SMM control-protein annotation, profiling panel (AID 1112); settings: Cy5-CALM1 binding fluorescence, higher = more signal;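 further: score merges spot fluorescence with signal to noise from triplicate slides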
[16] = probe aWnt5a binding to arrayed compounds – biochemical, biotinylated probe, 635/667 nm fluorescence, primary screen (AID 1113); settings: small-molecule microarray, higher = more signal;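 further: score merges 667 nm fluorescence intensity with signal-to-noise per printed feature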
[17] = probe aShh binding to arrayed compounds – biochemical, biotinylated probe, 635/667 nm fluorescence, primary screen (AID 1114); settings: small-molecule microarray, higher = more signal;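 further: probe is biotin-labelled aShh protein from a stem cell growth factor screen; measures binding of labelled protein to compounds printed on the slide; score merges feature fluorescence at 667 nm with signal-to-noise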
[18] = probe aNog binding to arrayed compounds – biochemical, biotinylated probe, 635/667 nm fluorescence, primary screen (AID 1115); settings: small-molecule microarray, higher = more signal;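 further: probe is biotinylated aNog protein used at 0.15 µg/mL for 1 h at 4 C; z-score combines 667 nm fluorescence of each spot with its signal to noise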
[19] = biological target: Torsin-1A-interacting protein 1 (Homo sapiens) (UniProt Q5JTV8); test: compound microarray binding of lysate hLAP1 – cell lysate, small-molecule microarray, COS7 lysate, 635/667 nm fluorescence, primary screen (AID 1116); settings: 635 nm fluorescence, higher = more signal
[20] = biological target: Alpha-bungarotoxin (Bungarus multicinctus) (UniProt P60615); test: compounds binding labelled alpha-BTX control protein – biochemical, small-molecule microarray, Alexa647 label, 635/667 nm fluorescence, artefact control for SMM control protein annotation, profiling panel (AID 1117); settings: alpha-BTX-A647 binding fluorescence, higher = more signal
Sequence of Alpha-bungarotoxin (Bungarus multicinctus) (P60615 whole entry, looked up): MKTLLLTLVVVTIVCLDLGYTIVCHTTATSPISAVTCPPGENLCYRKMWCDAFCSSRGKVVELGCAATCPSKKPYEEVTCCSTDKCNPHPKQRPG

Sequence of Epidermal growth factor receptor (Homo sapiens) (P00533 whole entry, looked up): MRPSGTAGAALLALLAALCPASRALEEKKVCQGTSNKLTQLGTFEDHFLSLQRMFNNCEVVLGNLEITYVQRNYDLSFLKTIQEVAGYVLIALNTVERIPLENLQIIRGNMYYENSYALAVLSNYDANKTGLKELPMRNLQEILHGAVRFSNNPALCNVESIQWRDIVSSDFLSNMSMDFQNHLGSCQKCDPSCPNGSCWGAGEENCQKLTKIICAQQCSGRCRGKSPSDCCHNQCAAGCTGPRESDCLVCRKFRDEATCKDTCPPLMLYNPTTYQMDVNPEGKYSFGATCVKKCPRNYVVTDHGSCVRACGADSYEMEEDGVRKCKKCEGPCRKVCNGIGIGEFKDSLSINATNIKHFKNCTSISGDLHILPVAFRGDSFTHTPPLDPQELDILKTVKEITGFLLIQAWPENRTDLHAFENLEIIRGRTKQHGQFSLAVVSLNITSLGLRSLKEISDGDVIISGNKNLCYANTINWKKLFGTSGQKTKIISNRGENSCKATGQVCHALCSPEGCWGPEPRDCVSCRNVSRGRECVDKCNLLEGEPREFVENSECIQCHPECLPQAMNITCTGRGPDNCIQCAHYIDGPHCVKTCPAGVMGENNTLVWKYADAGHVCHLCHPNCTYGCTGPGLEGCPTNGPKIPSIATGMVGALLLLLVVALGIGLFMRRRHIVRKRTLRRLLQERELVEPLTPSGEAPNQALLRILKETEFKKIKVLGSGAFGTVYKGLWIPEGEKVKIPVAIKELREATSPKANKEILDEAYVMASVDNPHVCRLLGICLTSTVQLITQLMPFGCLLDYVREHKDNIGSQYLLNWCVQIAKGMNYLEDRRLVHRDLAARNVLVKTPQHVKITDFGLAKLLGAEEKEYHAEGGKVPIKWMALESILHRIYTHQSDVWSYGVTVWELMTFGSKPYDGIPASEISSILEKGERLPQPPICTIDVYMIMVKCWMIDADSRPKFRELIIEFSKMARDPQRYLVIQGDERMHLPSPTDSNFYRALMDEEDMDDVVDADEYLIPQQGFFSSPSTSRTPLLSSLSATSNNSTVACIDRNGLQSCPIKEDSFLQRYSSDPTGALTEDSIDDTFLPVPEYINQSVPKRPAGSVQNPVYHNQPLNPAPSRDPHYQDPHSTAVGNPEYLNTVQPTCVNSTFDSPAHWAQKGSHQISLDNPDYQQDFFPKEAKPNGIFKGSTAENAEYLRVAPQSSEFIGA
Sequence of Left-right determination factor 2 (Homo sapiens) (O00292 whole entry, looked up): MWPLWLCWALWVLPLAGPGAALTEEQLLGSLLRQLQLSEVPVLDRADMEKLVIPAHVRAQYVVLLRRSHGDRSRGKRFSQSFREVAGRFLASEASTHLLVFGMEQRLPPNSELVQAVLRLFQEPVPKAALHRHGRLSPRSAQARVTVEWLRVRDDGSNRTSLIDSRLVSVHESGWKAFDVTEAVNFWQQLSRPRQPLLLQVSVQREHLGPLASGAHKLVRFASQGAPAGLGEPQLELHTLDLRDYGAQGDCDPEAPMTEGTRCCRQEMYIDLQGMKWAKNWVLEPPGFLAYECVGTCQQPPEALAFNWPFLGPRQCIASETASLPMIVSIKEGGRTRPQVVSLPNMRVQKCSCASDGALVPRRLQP
Sequence of Torsin-1A-interacting protein 1 (Homo sapiens) (Q5JTV8 whole entry, looked up): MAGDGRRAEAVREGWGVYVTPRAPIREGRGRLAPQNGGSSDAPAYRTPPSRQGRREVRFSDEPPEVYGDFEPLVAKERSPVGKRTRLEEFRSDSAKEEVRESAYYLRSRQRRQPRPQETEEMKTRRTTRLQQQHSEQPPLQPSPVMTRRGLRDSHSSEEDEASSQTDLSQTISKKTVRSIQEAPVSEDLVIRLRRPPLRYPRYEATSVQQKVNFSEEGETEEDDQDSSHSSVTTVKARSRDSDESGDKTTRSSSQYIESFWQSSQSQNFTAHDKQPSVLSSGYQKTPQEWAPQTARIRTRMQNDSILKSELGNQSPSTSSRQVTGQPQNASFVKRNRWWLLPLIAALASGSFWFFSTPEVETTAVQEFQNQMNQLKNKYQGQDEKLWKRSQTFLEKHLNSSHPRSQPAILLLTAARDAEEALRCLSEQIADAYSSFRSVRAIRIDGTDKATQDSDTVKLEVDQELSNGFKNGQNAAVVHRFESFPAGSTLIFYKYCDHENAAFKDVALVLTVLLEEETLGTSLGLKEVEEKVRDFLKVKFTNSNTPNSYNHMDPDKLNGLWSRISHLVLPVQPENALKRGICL
Sequence of Dickkopf-related protein 1 (Homo sapiens) (O94907 whole entry, looked up): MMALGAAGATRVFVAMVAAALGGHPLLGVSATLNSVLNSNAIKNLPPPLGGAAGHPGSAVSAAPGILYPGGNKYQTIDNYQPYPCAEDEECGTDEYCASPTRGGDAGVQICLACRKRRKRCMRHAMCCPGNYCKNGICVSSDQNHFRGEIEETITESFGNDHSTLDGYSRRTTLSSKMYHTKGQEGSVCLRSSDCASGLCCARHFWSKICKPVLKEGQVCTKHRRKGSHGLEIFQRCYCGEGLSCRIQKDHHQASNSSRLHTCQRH
Sequence of Follistatin-related protein 3 (Homo sapiens) (O95633 whole entry, looked up): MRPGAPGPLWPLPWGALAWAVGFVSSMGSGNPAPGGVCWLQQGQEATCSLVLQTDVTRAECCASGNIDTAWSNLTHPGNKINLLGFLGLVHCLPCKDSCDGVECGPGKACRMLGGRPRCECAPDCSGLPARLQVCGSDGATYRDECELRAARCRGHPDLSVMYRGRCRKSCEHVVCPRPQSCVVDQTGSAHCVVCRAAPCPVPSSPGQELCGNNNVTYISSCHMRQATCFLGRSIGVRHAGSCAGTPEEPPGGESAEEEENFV
Sequence of Fibroblast growth factor 10 (Homo sapiens) (O15520 whole entry, looked up): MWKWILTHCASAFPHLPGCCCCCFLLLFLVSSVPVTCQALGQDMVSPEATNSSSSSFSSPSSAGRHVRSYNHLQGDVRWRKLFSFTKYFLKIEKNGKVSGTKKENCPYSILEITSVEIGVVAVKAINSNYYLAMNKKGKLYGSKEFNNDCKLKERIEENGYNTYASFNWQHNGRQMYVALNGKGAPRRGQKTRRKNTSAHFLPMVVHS

Compound | composite z-score [1] | composite z-score [2] | composite z-score [3] | z-score [4] | composite z-score [5] | composite z-score [6] | composite z-score [7] | composite z-score [8] | composite z-score [9] | composite z-score [10] | composite z-score [11] | z-score [12] | composite z-score [13] | composite z-score [14] | composite z-score [15] | composite z-score [16] | composite z-score [17] | composite z-score [18] | composite z-score [19] | composite z-score [20]
O=C1C2C=CC(C(O)c3ccc(B(O)O)cc3)N(Nc3ccc([N+](=O)[O-])cc3)C2C(=O)N1c1ccccc1 (stereo not given) | 0.76 | 0.627 | 0.642 | 0.98 (inactive) | 1.11 | 1.19 | 0.415 | 0.998 | -0.0757 | 0.0102 | 1.38 | -4.39 | 0.528 | 0.394 | 0.218 | -0.0107 | -0.0146 | 0.46 | 0.151 | 0.435
COc1cc2c(cc1O)C(c1ccc(CN3CCCC3)cc1)N(Cc1sc3ccccc3c1Cl)CC2 (stereo not given) | 1.41 | 0.0829 | 0.234 | -0.478 (inactive) | 0.514 | -0.111 | 0.521 | 0.988 | 1.12 | 1.35 | 0.573 | -2.57 | 0.82 | 0.26 | -0.935 | -0.0036 | -0.0626 | 0.151 | 0.0494 | 0.518
O=C1C[C@@](C(=O)O)(c2ccc([N+](=O)[O-])cc2)[C@@H](c2ccc(CO)cc2I)N1C1CCCCC1 | 1.24 | -0.162 | 0.862 | -2.72 (inactive) | 1.27 | -0.428 | 0.126 | 0.596 | -0.605 | 0.775 | -0.549 | -1.32 | -0.27 | 1.6 | 0.734 | 0.0194 | -0.299 | -0.103 | -0.126 | 1.28
CCOC(=O)C[C@H]1[C@H](OC(=O)c2ccccc2-c2ccccc2)[C@@H](NC(=O)c2ccc(-c3ccccc3)cc2)c2cc(OCCCO)ccc2N1C(=O)c1ccccc1 | 0.154 | 0.319 | -0.181 | 0.119 (inactive) | 0.888 | 0.425 | 0.31 | 0.645 | 0.531 | -0.0094 | 1.26 | -1.81 | 0.572 | 0.455 | -0.361 | -0.16 | -0.282 | 0.0273 | 0.539 | 0.57
CN(C)CCCCCCNC(=O)[C@@H]1C[C@@H]2C(=O)NCC(=O)N2[C@@H]1c1cccc(OCCO)c1 | 1.39 | 0.156 | -0.0688 | 0.0236 (inactive) | 1.34 | 1.36 | 0.654 | 1.48 | 1.28 | 0.433 | 1.12 | -0.358 | 1.36 | 0.138 | -0.708 | -0.0222 | 0.0948 | 0.107 | 1.88 | -0.0783
COc1ccc([Si](C)(C)[C@@H]2[C@@H](CCO)O[C@]3(C(=O)N(Cc4cccc(N5CCCCC5=O)c4)c4ccccc43)[C@H]2C)cc1 | 1.06 | -0.0212 | 0.113 | -2.96 (inactive) | 1.04 | 0.971 | 0.319 | 1 | 0.404 | 0.764 | 1.34 | -5.14 | 0.34 | 1.08 | 0.415 | -0.0165 | -0.0626 | 0 | 0.702 | 0.836
O=C(NCCN1CCOCC1)[C@@H]1c2ccccc2C(=O)N(Cc2cc(F)cc(C(F)(F)F)c2)[C@H]1c1ccc(CO)cc1 | 1.07 | -0.469 | 0.776 | 0.284 (inactive) | 0.07 | -0.202 | -0.651 | -0.217 | -1.14 | -0.333 | 1.44 | -1.33 | -1.61 | -0.346 | 0.0296 | -0.124 | -0.214 | -0.0949 | 0.812 | -0.444
COC(=O)[C@@]1(Cc2ccc(F)cc2)[C@H]2c3cc(C(=O)N(C)C)n(CCc4c[nH]c5ccc(OC)cc45)c3C[C@H]2CN1C(=O)c1ccccc1 | -0.138 | 1.76 | 1.31 | -2.71 (inactive) | -0.162 | 0.27 | -0.446 | -0.108 | -1.73 | 0.812 | 1.47 | -1.94 | -0.995 | 1.72 | 1.16 | 0.27 | 0.764 | 1.7 | 2.15 | 1.04
Cc1ccc(S[C@]2(C(=O)NCCCN(C)C)CC(=O)N(Cc3ccccc3)[C@@H]2c2ccc(CO)cc2)cc1 | -1.43 | 0.938 | 1.15 | -0.522 (inactive) | -1.01 | -0.726 | -1.03 | -1.26 | -0.909 | 0.591 | -0.364 | -1.7 | -1.03 | -0.676 | -0.674 | -0.184 | -0.145 | 0.604 | 1.17 | 0.75
C=C(C(=O)CC[C@@H](OC(C)=O)c1ccc(OCCO)cc1)C(C)C | 0.167 | -0.0523 | 0.104 | 1.02 (inactive) | 1.57 | -0.117 | -0.544 | -0.152 | -0.207 | 0.815 | 0.522 | -1.88 | -0.384 | -0.43 | -0.908 | 0.117 | -0.0866 | 0.365 | 0.159 | 0.227
C=CC[C@@]1(C(=O)NCCN2CCOCC2)N=C(c2ccc(OCCCO)cc2)O[C@@H]1c1ccccc1CN=[N+]=[N-] | 1.02 | 1.06 | 1.3 | -1.05 (inactive) | 0.205 | 0.62 | -0.357 | 0.221 | 0.137 | 1.46 | 0.947 | -1.74 | -0.325 | 1.42 | 0.555 | -0.154 | 0.0822 | 0.104 | 1.77 | 0.604
